# According to PubChem BioAssay (NCI):
# About 83,000 compounds went through this panel and 20% of them were active in at least one assay; those are over-represented in the sample as a whole.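 Method: cells in 96-well plates; compound added at one concentration; 48 h incubation; percent growth measured; values under 10 scored active.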 Unmarked numbers belong to inactive results. Calls of active or inactive are those of the source.
# Experiments:
# Assay in all cases: NCI-60 one-dose screen, 48 h (100 = growth as untreated, 0 = no growth, -100 = all killed)
# HT29 colon = settings: 10 µM unless noted
# SNB-75 CNS = settings: 10 µM unless noted
# SNB-19 CNS = settings: 10 µM unless noted
# U251 CNS = settings: 10 µM unless noted
# PC-3 prostate = settings: 10 µM unless noted
# SK-MEL-5 melanoma = settings: 10 µM unless noted
# UACC-62 melanoma = settings: 10 µM unless noted
# LOX IMVI melanoma = settings: 10 µM unless noted
# SK-MEL-28 melanoma = settings: 10 µM
# SK-MEL-2 melanoma = settings: 10 µM unless noted
# EKVX NSCLC = settings: 10 µM unless noted
# SN12C renal = settings: 10 µM unless noted
# UO-31 renal = settings: 10 µM unless noted
# TK-10 renal = settings: 10 µM unless noted
# ACHN renal = settings: 10 µM unless noted
# CAKI-1 renal = settings: 10 µM unless noted
# A498 renal = settings: 10 µM unless noted
# CCRF-CEM leukemia = settings: 10 µM unless noted
# MOLT-4 leukemia = settings: 10 µM unless noted
# SR leukemia = settings: 10 µM unless noted
SMILES,growth (HT29 colon),growth (SNB-75 CNS),growth (SNB-19 CNS),growth (U251 CNS),growth (PC-3 prostate),growth (SK-MEL-5 melanoma),growth (UACC-62 melanoma),growth (LOX IMVI melanoma),growth (SK-MEL-28 melanoma),growth (SK-MEL-2 melanoma),growth (EKVX NSCLC),growth (SN12C renal),growth (UO-31 renal),growth (TK-10 renal),growth (ACHN renal),growth (CAKI-1 renal),growth (A498 renal),growth (CCRF-CEM leukemia),growth (MOLT-4 leukemia),growth (SR leukemia)
COc1cc(C2CC(c3ccc(Nc4nc(NCCO)nc(N5CCOCC5)n4)cc3)=NN2c2cc(Cl)cc(Cl)c2)cc(OC)c1OC (centres undefined),33.6%,28.2%,72.6%,47.7%,34.1%,60.1%,48.6%,30.9%,72.8%,94.7%,55.5%,65.5%,42%,93.3%,47.6%,46.4%,52%,48%,33.2%,23.2%
CNC(=O)c1cc(Oc2ccc(CC(=O)Nc3cc(C(C)(C)C)cn3C)cc2)ccn1,88%,52.4%,69.9%,88.6%,75.9%,8.83% (active),62.9%,67%,79.8%,67.1%,75.6%,68.5%,87.4%,108%,66.7%,56%,53.9%,74%,69.6%,75.5%
COC(=O)c1ccc(NC(=O)CSc2nc3ccccc3c(=O)n2-c2ccccc2)cc1,108%,92.1%,99.3%,102%,103%,94%,96.3%,98.4%,113%,105%,117%,104%,86.4%,103%,103%,91.5%,96.7%,92.8%,88%,88.9%
CCC(C)(C)C(=O)O[C@H]1C[C@@H](C)C=C2C=C[C@H](C)[C@H](CC[C@@H]3CC=CC(=O)O3)[C@H]21,44.5%,80.4%,84%,82.2%,49.1%,71%,72.5%,-47.4% (active),79.2%,86.1%,107%,62.8%,76%,109%,70.9%,84.5%,107%,3.21% (active),1.21% (active),7.49% (active)
Cc1ccc(C2CC(c3ccc(Nc4nc(NCCO)nc(Nc5ccc(Cl)cc5)n4)cc3)=NN2c2cc(Cl)cc(Cl)c2)cc1 (centres undefined),107%,85.2%,106%,97.4%,98.9%,92.4%,89.5%,98.7%,105%,122%,82.7%,96.4%,70.4%,113%,95.3%,73.5%,79.1%,96.8%,93.7%,107%
NCCOc1ncccc1/C=C1\c2ccccc2-c2ccc([N+](=O)[O-])cc21,-6.91% (active),-81.1% (active),-6.38% (active),-75% (active),3.4% (active),-97.5% (active),-81.5% (active),-91.1% (active),-22% (active),-21.2% (active),-19% (active),-62% (active),-99.2% (active),-74.9% (active),-89.4% (active),-39.3% (active),-89% (active),8.64% (active),-3.92% (active),1.14% (active)
CNCCNc1nc2ccccc2c2c(=O)c3cc(OC)ccc3sc12,-33.3% (active),43.1%,57.6%,-19.6% (active),14%,76.4%,7.43% (active),-87.8% (active),74.6%,75.2%,59.2%,66.3%,41.1%,-15.1% (active),35.4%,48%,45.7%,2.47% (active),-28.8% (active),5.19% (active)
CCN1C(=O)N(CC)C2Nn3c(s/c(=C4\C(=O)N(C(C)C)c5ccccc54)c3=O)=NC21 (centres undefined),11.6%,60.2%,46.4%,28.1%,26.3%,41.4%,36.4%,40.6%,55.1%,72.9%,29.9%,47.7%,55.8%,86.6%,43.1%,45.9%,37.4%,19.3%,19.6%,21.2%
COc1ccc(/C=C/C(=O)c2ccc(Nc3nc(NCCO)nc(Nc4ccc(Cl)cc4)n3)cc2)cc1,40%,61.2%,85%,53.4%,50.6%,66.9%,69.7%,61.6%,79.2%,98.1%,66.6%,86.6%,70.8%,96.2%,67.7%,81.4%,69.2%,48.8%,46.3%,38.4%
O=c1c2cc(F)ccc2sc2c(Nc3ccncc3)nc3ccccc3c12,-58.1% (active),56.5%,25.5%,-33% (active),-10.7% (active),75%,66.7%,-66.7% (active),87.7%,99.5%,35.8%,90%,-83.3% (active),78.6%,28.5%,82.5%,63.9%,-27.4% (active),-36.9% (active),-4.43% (active)
O=c1oc2ccc(Br)cc2c(=O)n1-c1ccc(Br)cc1F,34.8%,-42.4% (active),16.9%,-5.99% (active),-4.81% (active),-84.8% (active),-40.7% (active),2.66% (active),-22.6% (active),-18% (active),3.25% (active),-1.73% (active),-19.5% (active),18.9%,-6.06% (active),-10.6% (active),–,9% (active),-16.6% (active),3.7% (active)
O=C(/C=C/c1ccc(C(F)(F)F)cc1)c1ccc(Nc2nc(NCCO)nc(N3CCOCC3)n2)cc1,7.26% (active),40.1%,39.5%,-51.3% (active),25.3%,46.3%,56%,3.82% (active),94.1%,109%,65.4%,71.5%,48%,81.8%,36.5%,53.1%,98%,10.3%,5.76% (active),19%
O=C(Nc1ccc(Cl)cc1)c1cc2ccccc2cc1OP(=O)(O)O,103%,24.2%,21.6%,18.8%,24.6%,3.56% (active),35.4%,22.9%,35.9%,7.63% (active),24.8%,41.4%,2.13% (active),18.7%,17.2%,-8.12% (active),28.7%,18.2%,38.9%,53.9%
COC(=O)/C(CCC=C(C)C)=C1\[C@@H](OC(C)=O)C[C@@]2(C)[C@H]1CC(=O)N[C@H]1[C@@]3(C)CCNC(=O)[C@@H](C)[C@@H]3CC[C@@]12C,102%,96.2%,98.6%,102%,97.8%,95.4%,96.3%,97.9%,106%,106%,98%,98.9%,81.9%,99.5%,101%,95.5%,109%,104%,99.5%,103%
